# Screens (PubChem)
# Sampled rows, rich in hits. Any-hit rate of the full collection: about 3.3%.
# PRMT1 inh: PRMT1 methyltransferase inhibitors, primary screen, biochemical, fluorescence polarization. hit rate 1.3% among 370,000. inhibition, % at 2.79 µM. Protein arginine N-methyltransferase 1 (Homo sapiens), Q99873. recombinant PRMT1, activity-based probe fluorescence polarization;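 active means inhibition above about 21% made by adding two undisclosed values, limit read from the data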
# UHRF1 binding: UHRF1 methylated DNA binding inhibitors, primary screen, counter-screen for MBD2 inhibitor project, biochemical, TR-FRET, human UHRF1, single concentration; UHRF1 binding to methylated oligo; hit rate 0.75% among 370,000; AID 687016, 2013; E3 ubiquitin-protein ligase UHRF1 (Homo sapiens), Q96T88; inhibition, % at 4.4 µM; in the data active means inhibition above about 21%;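 further: UHRF1 SRA domain binding a hemimethylated CpG hairpin DNA probe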
# PfGluPho inh: PfG6PD enzyme inhibitors, primary screen, biochemical, fluorescence intensity, uHTS. glucose-6-phosphate dehydrogenase-6-phosphogluconolactonase (Plasmodium falciparum 3D7). PfGluPho enzyme, NADPH resazurin-diaphorase fluorescence. inhibition, % at 20 µM. hit rate 0.78% among 350,000;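 active means inhibition reaching at least a set limit at 20 µM in the primary screen, cut at about 59% in these data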
# MBD2 inh: inhibitors of MBD2 binding to methylated DNA, primary screen, biochemical, TR-FRET, DNA-binding domain, human; Methyl-CpG-binding domain protein 2 (Homo sapiens), Q9UBB5; MBD2 binding to methylated oligonucleotide; inhibition, % at 4.4 µM; hit rate 0.31% among 370,000; AID 686964, 2013; in the data active means inhibition above about 13%
# PfM18AAP inh-1: PfM18AAP inhibitors, malaria aminopeptidase, primary screen, biochemical, QFRET, recombinant enzyme; M18 aspartyl aminopeptidase (Plasmodium falciparum 3D7); H-Glu-NHMec fluorogenic cleavage; hit rate 1.2% among 290,000; inhibition, % at 7.35 µM;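 active means inhibition above the campaign mean inhibition over all tested compounds plus 3 SD, cut at about 28% in these data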
# PfM18AAP inh-2: PfM18AAP inhibitors, malaria aminopeptidase, confirmation, biochemical, QFRET, recombinant enzyme, triplicate; inhibition, % at 7.35 µM; shares compounds with PfM18AAP inh-1; hit rate 28% among 2,400; H-Glu-NHMec fluorogenic cleavage; AID 2170, 2009;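 active means mean inhibition over replicate wells above the hit cutoff set for the earlier primary screen, cut at about 29% in these data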
# CTSL1 confirm: cathepsin L1 inhibitors, retest, confirmation, counter-screen for PFM18AAP inhibitor project, biochemical, QFRET, triplicate; shares compounds with PfM18AAP inh-1; purified cathepsin L1, Z-Leu-Arg-MCA fluorescence; inhibition, % at 5.96 µM; 2,400 tested, under 10 active; AID 2178, 2009;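 active means average inhibition across replicates above the hit cutoff set in the earlier primary screen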
# Target sequence (P07711 whole entry, looked up): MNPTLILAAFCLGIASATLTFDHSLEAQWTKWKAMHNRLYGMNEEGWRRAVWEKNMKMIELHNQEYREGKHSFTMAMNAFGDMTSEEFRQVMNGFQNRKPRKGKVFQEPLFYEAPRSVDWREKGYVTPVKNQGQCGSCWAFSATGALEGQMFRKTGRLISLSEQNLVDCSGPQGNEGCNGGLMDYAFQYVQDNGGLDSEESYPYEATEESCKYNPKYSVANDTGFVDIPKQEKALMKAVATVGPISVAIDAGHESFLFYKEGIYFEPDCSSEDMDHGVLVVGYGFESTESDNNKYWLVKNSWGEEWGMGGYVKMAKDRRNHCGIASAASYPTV
# PfG6PD confirm: PfG6PD inhibitors, hit retest, confirmation, biochemical, fluorescence intensity, single concentration | shares compounds with PfGluPho inh | recombinant PfGluPho, NADPH-diaphorase-resazurin fluorescence | inhibition, % at 20 µM | hit rate 34% among 2,400;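 active means inhibition of at least 50% at 20 µM in any single replicate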
# Diaph ctr 10uM: diaphorase inhibitors and chemical oxidizers, confirmation, counter-screen for P. falciparum G6PD inhibitor project, biochemical, fluorescence intensity, 10 µM NADPH | shares compounds with PfGluPho inh | diaphorase-coupled resazurin reduction, NADPH 10 uM | inhibition, % at 20 µM | hit rate 39% among 820;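 active means average inhibition reaching 50% or more with the compound at 20 µM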;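 further: resorufin red fluorescence formed as diaphorase reduces resazurin using NADPH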
# Diaphorase 30uM: diaphorase inhibitors and chemical oxidizers, confirmation, counter-screen for P. falciparum G6PD inhibitor project, biochemical, fluorescence intensity, 30 µM NADPH; hit rate 29% among 820; inhibition, % at 20 µM; shares compounds with PfGluPho inh; Diaphorase/resazurin coupled assay, resorufin fluorescence; AID 504863, 2011;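 active means inhibition averaging 50% or more, tested at 20 µM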
# Hits are given with their value; . = inactive; / = not tested or not shown.
SMILES,PRMT1 inh,UHRF1 binding,PfGluPho inh,MBD2 inh,PfM18AAP inh-1,PfM18AAP inh-2,CTSL1 confirm,PfG6PD confirm,Diaph ctr 10uM,Diaphorase 30uM
COc1cc(/C=C/C(=O)O)ccc1O,.,.,.,.,/,/,/,/,/,/
C[C@H]1[C@@H](NC(=O)C2CCC2)CC[C@@]23CCCN2C(=O)CCC[C@@H]13,.,.,/,.,/,/,/,/,/,/
Nc1nc(NCCO)nc(N2CCCCCC2)c1[N+](=O)[O-],.,.,.,.,.,/,/,/,/,/
COC(=O)C1=C(C)N(Cc2cccc(C(F)(F)F)c2)C(=NCc2ccc(OC)cc2)NC1c1ccc(Cl)cc1 (stereo not drawn),.,.,/,.,/,/,/,/,/,/
COc1cc(/C=C2\CC/C(=C\c3cc(OC)c(O)c(OC)c3)C2=O)cc(OC)c1O,27,.,63,.,51,48,.,67,.,.
CNCc1ccccc1Sc1ccc(O)c(O)c1,65.7,.,97.9,.,50.8,69.7,.,94.9,72.5,61.1
CCOC(=O)C1CCCN(C(=O)Cn2sc3nc(C)cc(C)c3c2=O)C1 (stereo not drawn),/,/,68.5,/,59.2,.,.,51.7,.,.
COc1cc(C2Nc3ccc4ncccc4c3C3=C2C(=O)CCC3)cc(OC)c1O (stereo not drawn),.,.,69,.,43,.,.,.,/,/
Cc1ccc(/C=C/C(=O)NCc2cccs2)cc1,.,.,.,.,.,/,/,/,/,/
O=C(COc1cc(Cl)c(Cl)cc1Cl)N1CCN(c2ccccn2)CC1,.,.,.,.,.,/,/,/,/,/
CCCCN(C)C(=O)CNc1nnnn1-c1ccccc1,.,.,/,.,/,/,/,/,/,/
COc1ccc(-c2nc3ccccc3c(=O)n2NC(=S)N(C)C)cc1,24.5,.,80.4,.,35.6,32.7,.,.,/,/
CC(=O)N1c2ccc(C)cc2C(c2ccccc2)CC1C (stereo not drawn),.,.,.,.,.,/,/,/,/,/
COc1ccc2nc(SCc3nc(N)nc(Nc4ccccc4)n3)[nH]c2c1,.,.,.,.,.,/,/,/,/,/
COC(=O)C[C@@H]1CC[C@H]2[C@H](COc3ccc(NC(=O)Nc4ccc(C#N)cc4)cc3C(=O)N2C)O1,.,.,/,.,/,/,/,/,/,/
Nc1c(C(=O)Nc2ccc(F)cc2)sc(=S)n1-c1ccccc1F,.,.,98.8,.,48.4,.,.,55.9,.,.
COc1ccc2cc(-c3cn(C(=O)N(c4ccccc4)c4ccccc4)nn3)ccc2c1,.,.,/,.,/,/,/,/,/,/
O=C1CSC(=S)N1N=Cc1cccc(OCc2ccccc2)c1,.,.,.,.,/,/,/,/,/,/
C=CCn1c(SCC(=O)c2ccc(F)cc2)nnc1-c1ccc(F)cc1,.,.,/,.,/,/,/,/,/,/
CCOC(=O)c1c(C)n(-c2ccc(C)cc2)c2c(C(C(C)=O)C(=O)O)c(Br)c(O)c(O)c12 (stereo not drawn),.,.,104.9,.,64.8,37.3,.,101.2,.,.
COc1ccc(S(=O)(=O)Nc2cc(SCC(=O)O)c(O)c3ccccc23)cc1,52.2,.,110.4,.,32.7,.,.,95.8,.,.
